According to PubChem BioAssay:
Calls of active or inactive are those of the source. The rule behind the calls is not given here.

Biological target: Pantothenate synthetase (Mycobacterium tuberculosis (strain ATCC 25618 / H37Rv)) (UniProt P9WIL5)
Assay: Coupled enzyme confirmation of inhibitors against recombinant Mtb PanC (AID 375);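 note: 0% = full reaction with vehicle and 100% = no enzyme background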
Conditions: coupled enzyme assay; at 10 µM, stronger effect = higher value

Pantothenate synthetase (Mycobacterium tuberculosis (strain ATCC 25618 / H37Rv)), sequence (P9WIL5 whole entry, looked up): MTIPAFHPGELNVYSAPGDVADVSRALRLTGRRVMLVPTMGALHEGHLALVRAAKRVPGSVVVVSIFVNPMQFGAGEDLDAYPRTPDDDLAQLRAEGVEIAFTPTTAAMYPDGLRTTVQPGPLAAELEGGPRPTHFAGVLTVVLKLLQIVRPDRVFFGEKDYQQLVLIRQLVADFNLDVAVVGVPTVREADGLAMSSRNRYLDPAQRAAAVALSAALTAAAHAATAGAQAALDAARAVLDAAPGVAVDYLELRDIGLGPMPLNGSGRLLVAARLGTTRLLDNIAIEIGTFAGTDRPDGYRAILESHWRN

Structure (SMILES)	inhibition
CC(C)Cc1ccc(C(C)C(=O)O)cc1 (configuration not stated)	0% (inactive)
COc1ccc(NC(=O)C2CCCN(S(=O)(=O)c3cccc4cccnc34)C2)cc1OC (configuration not stated)	0% (inactive)
CC(=O)Nc1ccc(S(=O)(=O)CCC#N)cc1	5% (inactive)
O=C(c1c(Cl)nc2sccn12)N(C(=O)c1c(Cl)nc2sccn12)c1ccc(Cl)cn1	0% (inactive)
COCCn1c(-c2ccco2)nc2nc3ccccc3nc21	5% (inactive)
Cc1cc(Cl)cc2c1NC(=O)[C@]21[C@@H]2C(=O)N(Cc3ccccc3)C(=O)[C@@H]2[C@@H]2CCCN21	6% (inactive)
N#Cc1c(N)n(CCNC(=O)c2cccs2)c2nc3ccccc3nc12	9% (inactive)
COc1ccc(CNC(=O)c2ccc(CN3CCOCC3)cc2)cc1	8% (inactive)
CCOC(=O)c1[nH]c2ccc(F)cc2c1NC(=O)C(C)N1CCc2cc(OC)c(OC)cc2C1 (configuration not stated)	3% (inactive)
CCCCn1cnc2c(c1=O)c1nc3ccccc3nc1n2Cc1ccc2c(c1)OCO2	0% (inactive)
CCCC1(C(=O)OC)NC(c2cc(OC)c(OC)c(OC)c2)C2C(=O)N(CC)C(=O)C21 (configuration not stated)	0% (inactive)
COc1cccc(C(=O)OCn2nnc3ccccc3c2=O)c1	0% (inactive)
Cc1nn(-c2nc3ccccc3s2)c(C)c1Oc1ccccc1O	2% (inactive)
O=C(OCc1nnc(-c2ccccc2)o1)C1=COCCO1	0% (inactive)
N#Cc1c(N2CCCC2)nc(N)c2c(N)nc(N3CCCC3)cc12	0% (inactive)
COc1cccc(NC(=O)N2CCCC2C(=O)Nc2ccc3c(c2)OCO3)c1 (configuration not stated)	4% (inactive)
Cn1cnnc1SCC(=O)Nc1ccccc1Sc1ccccc1	7% (inactive)
Cc1ccc(-n2c3c(cc(C(=O)NC4CCSC4=O)c2=O)C(=O)CC(C)(C)C3)cc1 (configuration not stated)	0% (inactive)
Cc1cc(-c2ccccc2)c(C#N)c(N)n1	1% (inactive)
C=CCN1C(=O)C2(/C(=C(\O)c3ccc4c(c3)OCCO4)C(=O)C(=O)N2CCCOC)c2ccccc21 (configuration not stated)	0% (inactive)
CCOc1ccc(NC(=O)C2CC(=O)N(C(C)C)C2)cc1 (configuration not stated)	2% (inactive)
CCC(C)OC(=O)n1ccc(C(=O)Nc2nccs2)n1 (configuration not stated)	0% (inactive)
